Measurements from PubChem BioAssay (NCI).
Compounds without any hit were thinned out: in the full panel of roughly 83,000, 20% have a hit.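 Testing used 96-well plates and a 48-hour single-concentration exposure. Example: -40 means 40% of the starting cells died.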 A number with no mark means an inactive call. Activity calls are given as the source filed them. How the source made its calls: active means growth percent below 10; inactive means the rest.

Tested on: HL-60(TB) leukemia
Assay: NCI-60 one-dose screen, 48 h (100 = growth as untreated, 0 = no growth, -100 = all killed)
Conditions: 10 µM unless noted

Structure (SMILES) | growth
C#CCOc1ccc(C(Nc2ccc(OC)cc2)c2nnnn2C2CCCCC2)cc1 (configuration not stated) | 84.7%
COC[C@@]1(C)CC[C@]2(C)CC[C@]3(C)C(=CC[C@@H]4[C@@]5(C)CCCNC(C)(C)[C@@H]5CC[C@]43C)C2C1 (some centres not stated) | 48.3%
Cc1ccc(-c2nc(C(Cl)Cl)nc3cc(-c4ccccc4)nn23)cc1 | -12% (active)
O=C1/C(=C/c2ccc([N+](=O)[O-])cc2)SC(=Nc2ccccc2)N1Nc1ccccc1 | 25.8%
COc1cc(CNC(=O)/C=C/c2ccccc2)ccc1OCC(=O)NO | 121%
O=C1C2=C(C(=O)c3c(O)cccc31)C(c1ccco1)c1sc(=O)[nH]c1S2 (configuration not stated) | -17.6% (active)
Cc1ccc(Cc2cnc(NC(=O)/C(C#N)=C/c3ccc(-c4ccc(Cl)cc4)o3)s2)cc1 | 88.5%
COc1ccc(C(=NNS(=O)(=O)c2ccc(C)cc2)c2ccccc2)cc1OC | 96.9%
O=C(CSc1nc2ccccc2c(=O)n1-c1ccccc1)Nc1ccc(S(=O)(=O)Nc2nccs2)cc1 | 78.7%
COc1cc(OC)c(/C=C/S(=O)(=O)Cc2ccc(OC)c(NC(=O)CCC(=O)NO)c2)c(OC)c1 | -10.8% (active)
COc1ccc2c(c1)C=CC1(O2)Oc2ccc(OC)cc2C=C1C (configuration not stated) | -3.1% (active)
Cn1c2ccc(Br)cc2c2c3c(c4c5cc(F)ccc5oc4c21)C(=O)N(O)C3=O | 99.6%
CNC1CCc2c(sc(NC(=O)c3ccc(C(C)(C)C)cc3)c2C(N)=O)C1 (configuration not stated) | -69.3% (active)
C=C(C)C(=O)O[C@H]1C[C@@]2(C)OC(=CC2=O)[C@H](C)[C@H](O)[C@H]2OC(=O)C(=C)[C@@H]21 | 14.3%
c1ccc2c(NCCCn3ccnc3)c3oc4ccccc4c3nc2c1 | -1.2% (active)
CCc1nnc(NC(=O)c2cc(-c3ccc(Cl)cc3Cl)oc2C)s1 | 88.5%

Structure (SMILES) | growth
O=C(N/N=C/c1ccc([N+](=O)[O-])s1)c1[nH]c2ccc(Br)cc2c1-c1ccccc1 | -28.9% (active)
O=C(NNc1nc2cc(F)c(F)cc2n2cccc12)c1cnccn1 | 3.67% (active)
O=C(NNc1nc2cc(F)cc(F)c2n2cccc12)c1ccncn1 | -7.85% (active)
Nc1nc(Nc2ccccc2SSc2ccccc2Nc2nc(N)nc(-c3cccc(Br)c3)n2)nc(-c2cccc(Br)c2)n1 | 83%
Cc1c(Nc2nnc(SCC(=O)Nc3sc4c(c3C#N)CCCC4)s2)c(=O)n(-c2ccccc2)n1C | 108%
CN1CCN(Cc2ccc(NC(=O)c3cncc(C#Cc4cnc5ccc(N6CCOCC6)nn45)c3)cc2C(F)(F)F)CC1 | -40.8% (active)
Cc1cc(C(NC(=O)CCCCCNc2cccc3c2C(=O)N(C2CCC(=O)NC2=O)C3=O)c2cccnc2)c(O)c2ncccc12 (configuration not stated) | -31% (active)
Oc1ccc(-c2nnc(SCc3ccc(O)c4ncccc34)n2-c2ccccc2)cc1 | 1.26% (active)
CC1OC(O[C@@H]2C(O)C(CO)OC(O[C@H]3COC(O[C@H]4CC[C@]5(C)[C@H]6CC[C@]78OC[C@@]9(CC[C@](C)(C=O)C[C@H]97)[C@H](O)C[C@@]8(C)[C@]6(C)CC[C@H]5C4(C)C)[C@@H](OC4OC(CO)[C@@H](O)[C@@H](O)[C@@H]4O)[C@@H]3O)[C@H]2OC2OC[C@@H](O)[C@@H](O)[C@@H]2O)[C@@H](O)[C@@H](O)[C@H]1O (some centres not stated) | -60.5% (active)
CN1CCN(c2ccc(Nc3nc(NCCCNS(=O)(=O)c4cccc(F)c4)c4sccc4n3)cc2)CC1 | -48.7% (active)
COc1ccc(/C=N/NC(=O)CSc2nc(-c3cnccn3)cc(-c3cccs3)c2C#N)cc1 | 93.8%
CC[C@]12C=CCN3CC[C@]4(C(=C(C(=O)OC)C1)Nc1cc5c(cc14)[C@@H]1[C@H](O5)[C@@H](O)[C@@]4(CC)CC(C(=O)OC)=C5Nc6cc(OC)ccc6[C@@]56CCN1[C@@H]46)[C@@H]32 | 5.09% (active)
COc1ccc(NC(=O)[C@H](C)N)cc1C(=O)Nc1cccc(-c2cc(=O)c3c(OC)c(OC)c(OC)cc3o2)c1 | 58.9%
Fc1ccc2nc(-c3cnn4cccnc34)sc2c1 | 96.7%
CC1(COc2ccc3ncc(C#Cc4cncc(C(=O)Nc5cccc(C(F)(F)F)c5)c4)n3n2)COC1 | 39.9%
C#CCN(C)CCCOc1ccc(NCc2ccc(C(=O)NO)cc2)cc1Cl | 12%
